A number with no mark means an inactive call. The rule behind the calls is not given here.

One may read the inhibition as the percentage by which the read-out fell short of the control.

For the experiment, the target named is Pantothenate synthetase (Mycobacterium tuberculosis (strain ATCC 25618 / H37Rv)) (UniProt P9WIL5). The experiment in a line: Recombinant Mtb pantothenate synthetase (PanC) inhibitors, coupled enzyme, confirmatory (AID 375).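 Note: 0% = full reaction with vehicle and 100% = no enzyme background.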 The settings on record: coupled enzyme assay; at 10 µM, hits give high values.
Chain of Pantothenate synthetase (Mycobacterium tuberculosis (strain ATCC 25618 / H37Rv)) (P9WIL5 whole entry, looked up): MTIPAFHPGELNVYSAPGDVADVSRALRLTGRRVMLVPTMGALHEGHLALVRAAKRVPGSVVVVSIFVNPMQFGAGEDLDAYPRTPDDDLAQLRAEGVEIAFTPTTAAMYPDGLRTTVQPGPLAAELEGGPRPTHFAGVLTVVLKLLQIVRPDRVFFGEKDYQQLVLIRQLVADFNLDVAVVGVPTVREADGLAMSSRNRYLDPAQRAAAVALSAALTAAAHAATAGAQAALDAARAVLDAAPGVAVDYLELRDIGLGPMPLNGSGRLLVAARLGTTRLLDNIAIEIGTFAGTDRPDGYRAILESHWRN

For `CC1Cc2ccccc2N1S(=O)(=O)c1ccc2c(c1)n(C)c(=O)c(=O)n2C` (stereo not drawn), the inhibition was 0%. Consider `COc1cccc(NC(=O)C2C3C=CC4(O3)C2C(=O)N(C(C)C)C4C(=O)NC2CCCCC2C)c1` (stereo not drawn), for which the inhibition was 2%.

With `CC(=O)c1c(OC(=O)c2ccco2)c2ccccc2n1C`, the inhibition was 0%.

Turning to `O=C(CCSc1nnc(-c2ccncc2)o1)Nc1ccccc1`, the inhibition was 0%. On to `CCOC(=O)c1[nH]c2ccc(Br)cc2c1NC(=O)CNC`, for which the inhibition was 4%. `COCCn1c(C)c(C(=O)O)sc1=S`: the inhibition was 6%. With `CCn1c(SCC(=O)N2CCOCC2)nc2c(c1=O)SC(C)C2` (stereo not drawn), the inhibition was 0%. For `O=C(c1ccco1)N1CCN(C(=O)c2sccc2-c2ccccc2)CC1`, the inhibition was 0%. The figure for `S=C(N=Nc1ccccc1)NNc1ccccc1` is 0%; for `Cc1ccc(S(=O)(=O)NCC(=O)OCC(=O)Nc2ncc(Cl)cc2Cl)cc1` it is 0%; for `CCN(CCNC(=O)C1CCN(S(=O)(=O)c2cccc3cccnc23)CC1)c1ccccc1` it is 1%.

Turning to `O=C(CCCCCN1C(=O)CCC1=O)NCc1ccccc1`, the inhibition was 11%. The figure for `O=C(O)c1ccccc1Nc1cccc(C(F)(F)F)c1` is 2%; for `COc1ccccc1CNC(=O)C(C)NS(=O)(=O)c1ccccc1` (stereo not drawn) it is 3%; for `Cc1nn(C(=O)c2ccccc2)c2c1C(=O)CC(C)(C)C2` it is 0%. Take `CCn1nc(NC(=O)c2cccnc2)c2cc3ccccc3nc21`: the inhibition was 0%.

As for `CN=C(Nc1cc(C)nn1-c1ccccc1)c1ccccc1`, the inhibition is 0%.

With `CCNC(=O)CC1C(=O)N(c2ccc(F)cc2)C(=O)N1CCC(C)C` (stereo not drawn), the inhibition is 0%.
